Some test systems named below: RPMI-8226 leukemia; OVCAR-8 ovarian; OVCAR-5 ovarian; OVCAR-4 ovarian; SK-OV-3 ovarian; OVCAR-3 ovarian; HS 578T breast; T-47D breast; NCI/ADR-RES ovarian; IGROV1 ovarian.
Common to all, as to assay: NCI-60 one-dose screen, 48 h (100 = growth as untreated, 0 = no growth, -100 = all killed)
Holding throughout (conditions): 10 µM

Compounds without any hit were thinned out: in the full panel of roughly 83,000, 20% have a hit.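 96-well plates, one dose, 48 hours. Percent growth reported; active if below 10.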 Values without a mark were called inactive. Calls of active or inactive are those of the source.

For `Nc1ccn(C2CC(O)C(CO)O2)c(=O)n1` (stereo not drawn), the growth is 112% with RPMI-8226 leukemia; 106% in the assay on OVCAR-8 ovarian; 92.4% in the assay with OVCAR-5 ovarian; 114% in the assay on OVCAR-4 ovarian; 105% in the assay with SK-OV-3 ovarian; 123% with OVCAR-3 ovarian. In addition, the values for the growth in the assay with HS 578T breast and in the assay with T-47D breast were 111% and 103%, respectively.

`COc1cccc(Cn2c(-c3nonc3N)nc3ccccc32)c1`: the growth in the assay with RPMI-8226 leukemia was 4.9% (active); in the assay with OVCAR-8 ovarian it was 21.4%; with OVCAR-5 ovarian, 37.5%; in the assay with OVCAR-4 ovarian it was 32.2%; with SK-OV-3 ovarian, 6.27% (active); in the assay on OVCAR-3 ovarian, -54% (active). For the same molecule, the growth is 3.15% (active) in the assay with HS 578T breast, 14.4% with NCI/ADR-RES ovarian and 55.1% in the assay on T-47D breast.

On to `COc1ccc(/C(=C2\O[C@@H]([C@H]3COC(C)(C)O3)[C@H]3OC(C)(C)O[C@@H]23)c2cc(OC)c(OC)c(OC)c2)cc1O`, for which the growth with RPMI-8226 leukemia was 63.7%; in the assay with OVCAR-8 ovarian, 68.3%; in the assay with OVCAR-5 ovarian it was 95.4%; with OVCAR-4 ovarian it was 99.2%; in the assay on SK-OV-3 ovarian, 38%; in the assay with OVCAR-3 ovarian it was 48%. Besides, the growth in the assay on HS 578T breast is -22.2% (active); with NCI/ADR-RES ovarian, 10.1%; in the assay on T-47D breast it was 121%.

As for `CCC(=O)N1C/C(=C/c2ccc(Cl)cc2)C(=O)/C(=C/c2ccc(Cl)cc2)C1`, the growth in the assay on RPMI-8226 leukemia was -37% (active); in the assay on OVCAR-8 ovarian, 1.63% (active); in the assay with OVCAR-5 ovarian, 2.37% (active); with OVCAR-4 ovarian it was 8.11% (active); in the assay with IGROV1 ovarian, -66.1% (active); with OVCAR-3 ovarian it was -47.2% (active). The growth with HS 578T breast was 22.2%; in the assay on NCI/ADR-RES ovarian it was 14.9%; with T-47D breast it was 26%.

For the molecule `S=C1SCC(c2ccccc2)S1` (stereo not drawn), the growth in the assay with RPMI-8226 leukemia was 102%; with OVCAR-8 ovarian it was 103%; in the assay with OVCAR-5 ovarian, 106%; in the assay with OVCAR-4 ovarian, 93.8%; in the assay with SK-OV-3 ovarian, 104%; in the assay on OVCAR-3 ovarian it was 121%. For the same molecule, the growth was 143% in the assay on HS 578T breast, 112% with NCI/ADR-RES ovarian and 99.6% in the assay with T-47D breast.

On to `Clc1cccc(-c2nc(-c3cccs3)no2)c1`, for which the growth in the assay with RPMI-8226 leukemia was 93.7%; in the assay with OVCAR-8 ovarian, 107%; in the assay on OVCAR-5 ovarian, 108%; in the assay with OVCAR-4 ovarian, 65.8%; in the assay on SK-OV-3 ovarian, 106%; with OVCAR-3 ovarian it was 104%. The growth in the assay on HS 578T breast was 136%; in the assay on NCI/ADR-RES ovarian, 107%; in the assay with T-47D breast, 66.7%.

As for `CCCCCC(=O)c1ccc(OCCCN2CCN(C(=O)OCC)CC2)cc1`, the growth with RPMI-8226 leukemia was 48.6%; in the assay with OVCAR-8 ovarian, 104%; with OVCAR-5 ovarian, 86%; in the assay with OVCAR-4 ovarian, 85.1%; in the assay on IGROV1 ovarian it was 112%; in the assay with OVCAR-3 ovarian, 104%. The figures for the growth in the assay with HS 578T breast, in the assay with NCI/ADR-RES ovarian and in the assay on T-47D breast were 102%, 83.3% and 88.1%, respectively.

On to `O=C(Nc1ccc(CO)cc1)c1ccccc1Nc1ccnc(C(F)(F)F)c1`, for which the growth was 89% in the assay with RPMI-8226 leukemia; 98.3% in the assay on OVCAR-8 ovarian; 104% with OVCAR-5 ovarian; 98.2% in the assay with OVCAR-4 ovarian; 101% in the assay with IGROV1 ovarian; 110% in the assay on OVCAR-3 ovarian. In addition, the figures for the growth in the assay with NCI/ADR-RES ovarian and with T-47D breast were 102% and 86.9%, respectively.

As to `COc1cc(-c2cc(/C=C/C(=O)c3ccc4c(c3)OCO4)[nH]n2)cc(OC)c1OC`, the growth in the assay with RPMI-8226 leukemia is -11.6% (active); in the assay with OVCAR-8 ovarian it was 76.6%; in the assay on OVCAR-5 ovarian, 83.3%; with OVCAR-4 ovarian, 76.6%; in the assay with IGROV1 ovarian it was 98.5%; with OVCAR-3 ovarian, 77.7%. Moreover, the growth in the assay with NCI/ADR-RES ovarian was 78.5%; in the assay on T-47D breast, 40%.

As to `N=c1c2c(-c3ccccc3)c(-c3ccccc3)n(Cc3ccccc3)c2ncn1CCCO`, the growth in the assay with RPMI-8226 leukemia was 18.7%; with OVCAR-8 ovarian it was 32.5%; in the assay with OVCAR-5 ovarian, 55.6%; in the assay on OVCAR-4 ovarian, 35.7%; in the assay on IGROV1 ovarian, 8.33% (active); in the assay with OVCAR-3 ovarian, 8.78% (active). The figures for the growth in the assay on HS 578T breast, with NCI/ADR-RES ovarian and in the assay on T-47D breast were 46%, 42.9% and 65.9%, respectively.

As for `Nc1c(C(=O)Nc2ccccc2)sc2nc3c(cc12)C(O)CCC3` (stereo not drawn), the growth was 11.6% in the assay with RPMI-8226 leukemia; 31% in the assay on OVCAR-8 ovarian; 57.1% in the assay on OVCAR-5 ovarian; 61.3% with OVCAR-4 ovarian; 29.4% in the assay with IGROV1 ovarian; -19.1% (active) in the assay on OVCAR-3 ovarian. The figures for the growth in the assay with HS 578T breast, with NCI/ADR-RES ovarian and with T-47D breast were 39.6%, 11.6% and 53.9%, respectively.

As for `COc1ccc(-c2cc(/C=C3\C(=O)Nc4ccc(Cl)cc43)[nH]n2)cc1OC`, the growth in the assay on RPMI-8226 leukemia is 68.6%; with OVCAR-8 ovarian, 81.4%; in the assay with OVCAR-5 ovarian, 101%; in the assay with OVCAR-4 ovarian it was 19%; in the assay on IGROV1 ovarian it was 66.8%; in the assay with OVCAR-3 ovarian, 104%. Moreover, the values for the growth in the assay with HS 578T breast, in the assay on NCI/ADR-RES ovarian and in the assay on T-47D breast were 87.8%, 91.5% and 72.2%, respectively.

For `O=C1C(c2ccccc2)C2C=CC(C2)N1O` (stereo not drawn), the growth in the assay on RPMI-8226 leukemia was 81%; in the assay on OVCAR-8 ovarian, 104%; with OVCAR-5 ovarian, 119%; with OVCAR-4 ovarian it was 116%; in the assay with IGROV1 ovarian, 108%; with OVCAR-3 ovarian it was 112%. Besides, the values for the growth with HS 578T breast, in the assay on NCI/ADR-RES ovarian and with T-47D breast were 105%, 112% and 92.1%, respectively.

For the molecule `Cc1cn(C2CCCCO2)c(=O)nc1NO` (stereo not drawn), the growth with RPMI-8226 leukemia was 111%; in the assay on OVCAR-8 ovarian, 101%; with OVCAR-5 ovarian, 109%; in the assay with SK-OV-3 ovarian, 119%; in the assay with IGROV1 ovarian it was 113%; in the assay with OVCAR-3 ovarian, 109%. Further, the figures for the growth in the assay on HS 578T breast, in the assay on NCI/ADR-RES ovarian and in the assay on T-47D breast were 86.8%, 107% and 105%, respectively.

These data come from PubChem BioAssay (NCI).
